Integrin act MD: integrin-mediated muscular dystrophy alleviation activation; alpha7betagal myoblasts, beta-gal FDG fluorescence, 48 h; Potency, µM (highest dose often 38.3 µM), for the others: top-dose activation, most hits filed as activators; 350,000 tested, 0.064% active; AID 624291;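 also: 100% = response of the positive control SU9516; nearly all actives have a fitted effect of over 60% in size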
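Alpha7betagal+/- myoblasts (passage 13) were plated 16-24 hr, then exposed to compounds (1:260 dilution of DMSO stock) for 48 hours at 37C. After MPER lysis, β-galactosidase reporter activity was read as FDG fluorescence (ex 480/em 540) after 30 minutes.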
MCF10A rereplic: induces DNA re-replication in MCF 10a normal breast cells | MCF 10A DNA re-replication, Hoechst nuclear intensity, 48 h | Potency, µM (series often up to 46.1 µM), for inactives: at the top dose activity, positive = re-replication, actives largely listed as activators | 350,000 tested, 2.9% active | AID 624296; also: % of control where 0% means no effect; nearly all actives have a fitted effect of over 50% in size
Mito fusion act: mitochondrial division inhibition or fusion activation; S. cerevisiae fusion-defective mutant growth rescue, CellTiterGlo 48 h; 320,000 tested, 0.23% active; Potency, µM (top dose mostly 46.1 µM), inactives show at the highest dose growth rescue (activation), actives largely listed as activators; also: % of control where 0% means no effect; nearly all actives have a fitted effect of over 45% in size
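Luminescent cell viability in 1536-well qHTS format served as the measure of rescued growth in ts fusion-mutant S. cerevisiae cultured on non-fermentable YPEG for 48 hours at 37C.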
A-T KAP1 phos: candidate therapy for ataxia-telangiectasia; F2112 A-T fibroblasts, KAP-1 phosphorylation AlphaLISA; neocarzinostatin DNA damage 30 min before lysis; Potency, µM (doses to about 57.5 µM), for the others: at the highest dose activation, most hits filed as activators; 320,000 tested, 0.19% active; AID 485349; also: % of control where 0% means no effect; nearly all actives have a fitted effect of over 45% in size
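hTERT-immortalized A-T patient fibroblasts (F2112), 500 cells/well in OPTI-MEM, 1% FBS, got compounds for 60 min, then NCS for 30 min at 37C. Lysates were then assayed for phospho-KAP-1 by AlphaLISA (anti-pKAP1 donor, anti-KAP1 acceptor beads), 6 hr at 25C.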
SW480 rereplic: inducers of DNA re-replication in SW480 colon cancer cells; SW480 DNA re-replication, Hoechst DNA content imaging, 48 h; 340,000 tested, 1.8% active; Potency, µM (titrated, usually from 46.1 µM), inactives show top-dose re-replication activation, most hits filed as activators; also: % of control where 0% means no effect; nearly all actives have a fitted effect of over 55% in size
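SW480 cells exposed to compounds for 48 hr at 37 C, 5% CO2, then Hoechst-stained 40 min. Nuclear DNA content imaged by fluorescence scanning (405 nm excitation, 500-530 nm emission); re-replication scored as increased high-intensity nuclei.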
An asterisk follows results filed as active; ? = inconclusive; . = no result shown; [ ] = dose if it differs, or a comment. Sampled rows, rich in hits. Any-hit rate of the full collection: about 4.2%. Calls follow the shape of the dose curve; as a rule, active = well fitted activation curve with a large enough effect; inconclusive = small, poorly fitted or top-dose-only effect; inactive = no such curve, though single readings can be large or run the other way. Potency is read from the fitted curve at half-maximal effect.

SMILES	Integrin act MD	MCF10A rereplic	Mito fusion act	A-T KAP1 phos	SW480 rereplic
CC(=O)O[C@H]1Cc2ccccc2N(C(N)=O)c2ccccc21	.	.	-12.4%	.	.
Cc1cc2c3c([nH]c2cc1S(=O)(=O)N1CCC2(CC1)OCCO2)CC(C)(C)CC3=O	0.3%	23.1µM*	3.2%	12.0%	?
COc1ccc2[nH]c(C(=O)N/N=C/c3ccc(OC)c(O)c3)cc2c1	-17.7%	2.06µM*	8.6%	-10.3%	11.6µM*
Cc1cccc(-c2cc3nc(C)cc(NCCCN(C)C)n3n2)c1	0.0%	?	-5.7%	0.0%	17.1%
Cc1ccc(C(=O)NCC#N)cc1	-8.1%	-7.2%	-8.6%	3.5%	-6.6%
CC(C)(C)N=C1NN=C(c2cc3ccccc3o2)CS1	0.8%	?	-0.2%	-5.8%	11.6µM*
COCCn1c(SCC(=O)c2[nH]c(C)c(C(C)=O)c2C)nc2ccccc21	-23.7%	-17.4%	7.3%	5.0%	-10.1%
O=C(c1cc(F)c(F)cc1Cl)N1CCN(c2ccc([N+](=O)[O-])c3ncccc23)CC1	2.4%	0.3%	-0.1%	7.8%	-6.1%
CC1=C(c2ccccc2)C(O)(c2ccccc2)C(C)C1=O (stereo not drawn)	-8.5%	20.6µM*	.	.	?
c1ccc2c(c1)nc(N1CCOCC1)c1c3ccccc3[nH]c21	10.6%	3.66µM*	16.9%	.	?
COc1ccc(C2=NN(c3ccc(C(=O)O)cc3)C(c3ccc(OC)c(OC)c3)C2)cc1 (stereo not drawn)	41.9%	3.26µM*	?	28.2µM*	18.4µM*
Cc1ccsc1C(=O)C1CCCN(Cc2cccn2-c2ccc(Cl)cn2)C1 (stereo not drawn)	-65.9%	?	2.5%	-1.3%	18.4µM*
COc1cc(/C=C/C(=O)/C=C(O)/C=C/c2ccc(O)c(OC)c2)ccc1O	-16.4%	33.5µM*	1.9%	7.6%	29.9µM*
C=CCNC(=O)C(=O)NCCOc1ccccc1Cl	-15.7%	?	-3.7%	11.2%	20.6µM*
Cc1ccc2[nH]c(=O)c(CN(C(=O)c3cccc([N+](=O)[O-])c3)C(C)C)cc2c1	14.8%	5.4%	2.6%	6.8%	18.1%
O=C(NCCN1C(=O)S/C(=C\c2ccc(Cl)cc2)C1=O)C1=COCCO1	-4.6%	1.6%	.	4.8%	0.4%
Cc1cc(C)c2sc(N(CCCN(C)C)C(=O)c3ccc(S(=O)(=O)N(C)Cc4ccccc4)cc3)nc2c1	-14.7%	?	-40.3%	1.9%	?
CCCOc1ccccc1NC(=O)/C=C/C(N)=O	-23.4%	4.47µM*	-6.0%	.	12.6µM*
COc1ccc(C(=O)/C(C#N)=N/Nc2ccccc2[N+](=O)[O-])cc1	-4.3%	1.84µM*	2.7%	-6.5%	5.8µM*
CCS(=O)(=O)c1nc(S(=O)(=O)c2ccc(C)cc2)c(N2CCN(C)CC2)s1	-24.9%	-3.0%	-2.8%	6.3%	-3.3%
Cc1cc(Nc2cccc(Cl)c2)nc(-c2ccccc2O)n1	11.9%	?	-2.0%	23.3%	29.1µM*
CC(C)CCCCCCc1ccc(O)cc1	.	29.9µM*	.	.	10.4%
COC(=O)C1=C(C)NC(C)=C(C(=O)OC)C1C(=O)OCC(=O)NC1CCCCC1C (stereo not drawn)	1.3%	.	.	.	.
O=[N+]([O-])c1ccc(NN=Cc2cc(Br)ccc2O)nc1	0.0%	11.0%	.	.	0.731µM*
CCC(C)(C)c1ccc(OCCCC[n+]2ccc(C)cc2)c(C(C)(C)CC)c1	-59.9%	23.1µM*	0.8%	3.4%	25.9%
SMILES	Integrin act MD	MCF10A rereplic	Mito fusion act	A-T KAP1 phos	SW480 rereplic
COc1ccc(NC2=C(NCCO)C(=O)c3ccccc3C2=O)cc1	-13.1%	?	-8.9%	-2.0%	18.4µM*
Cc1ccc(C(=O)Cc2ccccc2)c(O)c1	3.4%	-31.2%	.	.	-8.5%
Cn1nccc1C(=O)NC1CCCc2c1cnn2-c1ccc(C(C)(C)C)cc1 (stereo not drawn)	0.0%	18.4µM*	-8.2%	20.5%	?
Cc1onc(-c2ccccc2)c1C(=O)N/N=C/C(Br)=C/c1ccccc1	-14.2%	?	?	4.9%	0.231µM*
CSc1ccc(S(=O)(=O)NC2CCCCCC2)cc1	-8.4%	9.2µM*	?	11.1%	-3.5%
COC(=O)Cn1c(=O)c(C(=O)CCl)c(N)n(Cc2ccccc2)c1=O	-6.8%	5.17µM*	-5.0%	-6.7%	?
COc1ccc(C)cc1-n1cnnn1	?	-1.0%	-0.4%	-4.6%	5.6%
CN[C@H](C)CCC=C(C)C	.	23.7µM*	.	.	3.0%
COC(=O)c1c(C)[nH]c(-c2csc(N)n2)c1C	-2.1%	?	-6.4%	-13.3%	14.6µM*
COc1ccc(OC)c(C=Cc2ccc([N+](=O)[O-])cc2)c1	-14.9%	.	.	.	.
CC1CCN(CC(=O)Nc2ccc(S(=O)(=O)NC3CC3)cc2)CC1	-8.7%	2.2%	2.1%	1.1%	6.5%
O=C(N/N=C/c1ccc([N+](=O)[O-])o1)c1cc2ccccc2o1	-58.5%	?	-5.3%	0.0%	?
COc1cc(/C=N/O)cc(Br)c1OC	24.3%	11.0%	-1.4%	-1.1%	0.9%
COC(=O)c1ccc(Cl)c(NS(=O)(=O)c2ccc3c(c2)OCCO3)c1	8.8%	?	18.9%	4.5%	18.4µM*
COc1cc(/C=C/c2ccc3cccc(O)c3n2)cc(Cl)c1OC	-56.8%	14.6µM*	-16.3%	27.3%	4.61µM*
COc1ccc(S(=O)(=O)N2CCNC(=O)C2)cc1Br	-10.5%	-2.0%	1.9%	-1.3%	-6.9%
COc1cc(C(=O)N2CCc3ccccc32)cc(OC)c1OC	31.9%	19.6%	0.3%	-1.2%	23.0%
COc1ccc(OC)c(/C=C/c2[nH]c(=O)[nH]c(=O)c2[N+](=O)[O-])c1	-34.0%	5.17µM*	-2.3%	-11.1%	1.6%
COc1ccc(C(C[N+](=O)[O-])c2c(-c3ccccc3)cc3ccccn23)cc1OC (stereo not drawn)	-12.2%	20.6µM*	-10.0%	.	?
O=C(c1ccc([N+](=O)[O-])o1)N1CCc2ccccc21	-48.4%	9.2µM*	-14.8%	13.8%	20.6µM*
CCOc1ccc(-c2cnc3n2CCC3)cc1	-5.9%	9.1%	11.2%	.	9.2µM*
